High-throughput results deposited in PubChem BioAssay by National Center for Advancing Translational Sciences (NCATS).
This is a sample that favours compounds with a hit; in the whole collection about 11% have one here.
ALDH1A1 block – ALDH1A1 (human) enzyme inhibition; P00352; 220,000 compounds, 7.3% hits; AID 1030; Potency, µM (doses to about 75.3 µM), for the others: at the top dose activity, negative = inhibition, usual class: inhibitors; Purified ALDH1A1, NADH fluorescence, propionaldehyde substrate;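 note: potency is the fitted concentration of half-maximal effect; plate controls were no enzyme wells and a reference inhibitor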
Target sequence (P00352 whole entry, looked up): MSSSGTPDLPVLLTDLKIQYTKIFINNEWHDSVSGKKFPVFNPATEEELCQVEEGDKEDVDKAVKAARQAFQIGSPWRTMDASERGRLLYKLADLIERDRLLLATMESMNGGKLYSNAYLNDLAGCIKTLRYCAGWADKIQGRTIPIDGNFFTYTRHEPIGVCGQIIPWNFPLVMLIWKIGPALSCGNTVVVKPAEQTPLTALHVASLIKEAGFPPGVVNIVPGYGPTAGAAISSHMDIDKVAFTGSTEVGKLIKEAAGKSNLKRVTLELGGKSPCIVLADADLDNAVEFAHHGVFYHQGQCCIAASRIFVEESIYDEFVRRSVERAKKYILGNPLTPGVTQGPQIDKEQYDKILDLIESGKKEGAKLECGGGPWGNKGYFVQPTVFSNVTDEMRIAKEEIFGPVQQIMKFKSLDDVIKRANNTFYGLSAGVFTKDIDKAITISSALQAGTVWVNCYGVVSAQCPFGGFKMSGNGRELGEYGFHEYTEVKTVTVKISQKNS
IMPase Li inh – membrane-permeable IMPase blocker, potentiated with lithium; Potency, µM (doses to about 59.4 µM), without a hit: at the top dose activity, negative = IMPase inhibition, usual class: inhibitors; 210,000 compounds, 0.35% hits; CHO-M1 cells, IP1 TR-FRET (IP-One), carbachol + lithium; active = well fitted curve in the direction sought with a large enough effect; inconclusive = small, poorly fitted or top-dose-only effect, or another doubt; inactive = no such curve, though single readings can be large; an effect the other way counts as inactive or inconclusive;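 note: IP1 builds up when IMPase is blocked and the TR-FRET signal falls; potency is the fitted concentration of half-maximal effect; plate controls were basal vehicle for no effect and high inhibitor control for full effect; nearly all actives have a fitted effect of over 50% in size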
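IP1 accumulation measured by competitive TR-FRET in lysed CHO-M1 cells after 30 min compound exposure at 37C, with a small lithium addition to potentiate weak responses. Hill-equation AC50 from ratio and donor-channel data.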
HPGD block – blocks human HPGD enzyme activity | P15428 | purified HPGD, NADH fluorescence kinetic, PGE2 substrate | Potency, µM, for inactives: top-dose activity change, negative = inhibition, most hits filed as inhibitors | 150,000 compounds, 4.3% hits | AID 894; note: potency is the fitted concentration of half-maximal effect
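NADH formation kinetics: reaction with 30 uM PGE2 and 1 mM NAD+ (final), 20 nM enzyme, Tris-HCl pH 8 with Tween 20, after 15 min compound preincubation at room temperature. Fluorescence change, last versus first of five reads.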
ALOX12 inhib – blocks human 12-lipoxygenase activity. purified 12-hLO, xylenol orange hydroperoxide absorbance. P18054. 150,000 compounds, 0.12% hits. AID 1452. Potency, µM (titrated, usually from 57.1 µM), without a hit: top-dose activity change, negative = inhibition, usual class: inhibitors; active = well fitted curve in the direction sought with a large enough effect; inconclusive = small, poorly fitted or top-dose-only effect, or another doubt; inactive = no such curve, though single readings can be large; an effect the other way counts as inactive or inconclusive; note: potency is the fitted concentration of half-maximal effect; nearly all actives have a fitted effect of over 55% in size
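Hydroperoxide formation by human 12-lipoxygenase from 40 uM arachidonic acid was followed colorimetrically via ferric-xylenol orange complex, using the 573/405 nm absorbance ratio. Enzyme concentration was 150 nM, with 30 min reaction at room temperature.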
PNC assembly inh – blocks assembly of the perinucleolar compartment; PC3M PTB-GFP, PNC prevalence imaging, 16 h; hits give low values; activity change (PNC), negative = inhibition, % at 10 µM; 140,000 compounds, 3.1% hits;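 active = readout at or below -70, meaning at least 70% loss of cells showing the perinucleolar compartment, a nuclear body marking cancer cells; inconclusive = readout between -30 and a set limit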;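 note: plate controls were DMSO wells for no effect and camptothecin positive control wells for full effect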
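PC3M cells stably expressing PTB-GFP, 750–1000 cells/well, treated 16 h at 37 °C with compound (23 nl of library stock), in duplicate. After paraformaldehyde fixation and Hoechst stain, imaged at 20x; PNC prevalence scored by image analysis.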
IMPase inh – IMPase inhibition in cells; CHO-M1 cells, IP1 accumulation, HTRF TR-FRET ratio; 120,000 tested, under 10 active; P97697; inhibition (IP1 accumulation), % at 46.1 µM; active = well fitted curve in the direction sought with a large enough effect in the signal ratio, not every such curve was filed as active; inconclusive = small, poorly fitted or top-dose-only effect, or a change in a side signal; inactive = no such curve, though single readings can be large or run the other way; the % refers to the signal ratio;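 note: cells stimulated with carbachol in lithium chloride buffer; plate controls were DMSO basal wells for no effect and reference inhibitor wells for full effect; higher means more IMPase inhibition seen as more IP1 and lower FRET ratio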
Target sequence (P97697 whole entry, looked up): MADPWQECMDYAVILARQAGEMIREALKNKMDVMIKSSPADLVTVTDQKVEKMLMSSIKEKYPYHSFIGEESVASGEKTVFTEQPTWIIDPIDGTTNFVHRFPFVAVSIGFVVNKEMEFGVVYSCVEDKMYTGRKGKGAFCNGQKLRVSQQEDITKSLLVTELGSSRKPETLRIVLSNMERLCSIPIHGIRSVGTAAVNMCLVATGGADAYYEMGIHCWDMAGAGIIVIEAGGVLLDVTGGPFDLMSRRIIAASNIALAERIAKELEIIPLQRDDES
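Elevated IP1 in lysates lowers TR-FRET signal (665/620 ratio and 620 channel reported). Cells were CHO-M1, given carbachol (50 uM as added) plus 50mM LiCl, pH 7.4, 30 min, 37C; compounds titrated up to 46 uM; AC50 by Hill equation.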
* marks the source's active call; other numbers are inactive results; ? = inconclusive; / = not tested or not shown; [ ] = remark or other dose. Unless noted, calls come from the whole dose curve; as a rule, active = well fitted inhibition curve with a large enough effect (not every such curve was filed as active); inconclusive = small, poorly fitted or top-dose-only effect, or another doubt; inactive = no such curve, though single readings can be large or run the other way. Unless noted, % is set by controls: 0 for no effect and ±100 for the full control effect.

SMILES	ALDH1A1 block	IMPase Li inh	HPGD block	ALOX12 inhib	PNC assembly inh	IMPase inh
O=C(Cn1c(=O)n(Cc2ccccc2)c(=O)c2ccccc21)NCc1ccco1	-6.4%	-10.8%[38.3 µM]	-10.4%	0.5%	?	6.3
Fc1ccc(/C=N/n2cnn(Cc3ccccc3Cl)c2=S)cc1	20µM*	-4.1%	/	/	/	/
CCCN(C(=O)c1ccco1)c1nnc(-c2ccccc2C)s1	8.91µM*	9.1%	/	/	/	/
O=C(O)C1C2C=CC(O2)C1C(=O)Nc1ccc2c(c1)OCCO2 (stereo unspecified)	11.2µM*	-4.8%[38.3 µM]	-6.1%	-5.1%	-11.1	1.2
CC(C)CCNC(=O)CCS(=O)(=O)c1cccc2nonc12	10µM*	34.0%[38.3 µM]	-7.0%	-3.7%	-22.9	1.9
O=C(Nc1ccc2oc(-c3cccc4c(Br)cccc34)nc2c1)c1ccc(F)cc1	/	/	/	/	/	-9.1
O=C(c1ccncc1)N1CCC2(CCCN(Cc3ccncc3)C2)CC1	10.8%	19.0%	1.1%	2.2%	/	/
COc1cc(OC)cc(C(=O)NCCOc2ccccc2)c1	6.9%	8.2%[38.3 µM]	-12.3%	2.2%	0.4	-4.2
COc1cc(-c2nnc(SCc3ccccc3Cl)o2)cc(OC)c1OC	?	27.0%[38.3 µM]	-14.6%	-3.3%	-19.5	9.8
C[N+](C)(CCCOc1ccccc1)c1ccccc1	-8.0%[20.9 µM]	0.4%	0.2%	-0.2%[25.6 µM]	/	4.3[20.6 µM]
c1ccc(Cc2nnc3sc(-c4ccccn4)nn23)cc1	14.1µM*	2.2%	?	2.1%	?	12.0
CC(C)=NOC[C@@H](O)COCc1ccco1	-4.8%[13.5 µM]	/	/	/	/	/
NS(=O)(=O)c1ccc(CCNC(=O)NC2(C(F)(F)F)Oc3ccccc3O2)cc1	7.7%	14.2%	-11.8%	-1.4%	-100.0*	2.7
CCN(CC)CCN1C(=O)C(O)=C(C(=O)c2cccs2)C1c1ccc(C)o1 (stereo unspecified)	22.4µM*	28.9%[38.3 µM]	-8.9%	-8.4%	?	-0.4
CCOC(=O)C[N+](CC)(CC)CC#Cc1ccccc1	10.8%	1.2%	-0.7%	2.1%	?	/
O=C(c1cc(-c2ccc3c(c2)OCO3)on1)N1CCOCC1	-1.9%	16.9%[38.3 µM]	31.6µM*	2.8%	-22.9	1.6
CC(C)c1ccc(C(=O)NC(=S)NCc2cccnc2)cc1	28.2µM*	10.0%	-12.9%	-14.4%	?	/
O=C(Nc1nnc(SCc2ccc(Cl)cc2)s1)c1ccco1	0.9%	0.2%[38.3 µM]	-16.1%	-5.2%	35.5	5.7
CC(Sc1nc2ccccc2[nH]1)C(=O)Nc1ccccc1F (stereo unspecified)	11.9%	-0.4%	/	/	/	/
CC(=O)c1c(C)[nH]c(C(=O)OCC(=O)Nc2cc(S(=O)(=O)N3CCCC3)ccc2Cl)c1C	9.4%	11.3%	-8.7%	1.2%	-107.7*	5.9
CCNc1ncc2nc(C)c(=O)n(C[C@H]3CCCO3)c2n1	?	-19.5%	/	/	/	/
O=C(CCc1ccc(O)c(O)c1)NNC(=S)NCCc1ccccc1	-4.8%	-1.4%	-10.1%	3.1%	?	/
CN(C)c1ncc2nc(-c3cccs3)c(=O)n(C)c2n1	6.8%	-0.9%	/	/	/	/
COc1ccc(CCC(=O)Nc2cc([N+](=O)[O-])ccc2OC)cc1	?	-0.5%	-15.4%	-2.2%	-5.0	/
COc1ccccc1-c1cncnc1NCc1ccccc1	-4.3%	14.2%	/	/	/	/
SMILES	ALDH1A1 block	IMPase Li inh	HPGD block	ALOX12 inhib	PNC assembly inh	IMPase inh
COCCn1c(=NC(=O)CSCC(=O)Nc2cc(C)on2)sc2cc(C(=O)OC)ccc21	?	-4.0%	-10.8%	2.2%	-113.4*	/
Cc1nn(-c2ccccc2)c2c1C(c1ccc(Br)s1)C(C#N)=C(N)O2 (stereo unspecified)	3.16µM*	11.5%	/	/	/	/
O=C1C2C3C=CC(C4CC34)C2C(=O)N1Cc1ccccc1 (stereo unspecified)	?	5.1%	/	/	/	/
CC(N=Cc1cc([N+](=O)[O-])ccc1O)c1ccccc1 (stereo unspecified)	?	-14.7%	/	/	/	/
CCC(=O)c1c[nH]c(C(=O)NCc2cccnc2)c1	-2.3%	-2.0%	/	/	/	/
Nc1c(C(=O)Nc2ccccc2F)sc2nc(Cc3ccccc3)cc(C(F)(F)F)c12	2.9%	10µM*	-9.1%	4.2%	18.3	?
CCOc1cc(CN2CCN(c3ccc(C(C)=O)cc3)CC2)ccc1OC	17.8µM*	2.0%[38.3 µM]	-9.4%	-1.6%	-24.7	8.0
CC(C)CCN1CCc2nc(-c3ccccc3)c3c(c2C1)COC(C)C3 (stereo unspecified)	-16.6%[13.5 µM]	/	/	/	/	/
O=C(Nc1ccc(N2CCCCC2)c(Cl)c1)c1ncn[nH]1	-6.3%	-15.6%[38.3 µM]	12.6µM*	-5.7%	?	2.8
Cc1nn(-c2ccccc2)c(Cl)c1CN(C(=O)CCl)c1ccc(Cl)cc1	7.08µM*	17.5%	-22.4%	-5.5%	11.8	/
CC(=O)N1[C@H](C)C=C[C@]1(Cc1ccccc1)C(=O)NCc1ccc(C)o1	?	-5.1%	14.1µM*	-8.6%	/	/
O=C(COC(=O)c1cc[n+]([O-])cc1)Nc1ccc([N+](=O)[O-])cc1	-3.0%	0.6%	/	/	/	/
O=C1NC(=Nc2ccccc2)S/C1=C\C=C\c1ccco1	14.1%	-3.0%	28.2µM*	?	?	/
COc1ccccc1/C=C/C=N/n1c(C)nnc1C	?	7.8%	/	/	/	/
Cc1cc(C(=O)N/N=C/c2ccc(N(C)C)cc2)c2ccccc2n1	35.5µM*	-1.7%	/	/	/	/
CNC(=O)C1(CC(C)C)C=CCN1C(=O)c1ccccc1 (stereo unspecified)	-0.5%	-6.1%	-9.6%	-2.7%	/	/
CCOc1ccc(N2C(=O)CC(SCc3nc4ccccc4[nH]3)C2=O)cc1 (stereo unspecified)	4.47µM*	0.0%	/	/	/	/
CC(/C=N/NC(=O)Cc1cccs1)=C\c1ccco1	?	5.9%[38.3 µM]	-9.1%	-1.9%	90.3	10.5
Cc1occc1C(=O)NNC(=O)Nc1ccc([N+](=O)[O-])cc1	14.1µM*	-6.0%	/	/	/	/
CCOC(=O)CSc1nc(-c2ccccc2)ns1	?	-0.9%	/	/	/	/
